Test results reported in PubChem BioAssay (EPA / NIEHS).
Calls of active or inactive are those of the source. The calls were made as follows: active = hit-call score of the fitted dose curve at least 0.9, where 1 is the maximum; inactive = score below 0.9.

What was measured:
Settings in all cases: mRNA level, 48 h; actives raise or lower the signal
[1] = read-out: Apoptosis regulator Bcl-2 (Homo sapiens) (UniProt P10415); test: LTEA_HepaRG_BCL2: Life Technologies and Expression Analysis (LTEA) Assay for Bcl-2 gene using HepaRG (AID 2283475)
Method in brief: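 qRT-PCR of BCL2 transcript, normalized to three housekeeping genes (ACTB, GAPDH, POLR2A), after 48 h chemical exposure of HepaRG cells; concentrations top 100 uM with half-log dilutions, 0.5% DMSO vehicle, duplicates; changes up or down fitted relative to vehicle.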

[2] = read-out: Bcl-2 (BID) gene, BID (gene 637); test: LTEA_HepaRG_BID: Life Technologies and Expression Analysis (LTEA) Assay for Bcl-2 (BID) gene using HepaRG (AID 2283476)
Method in brief: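 Duplicate 48 h treatments of HepaRG cells in serum-free induction medium spanned 100 uM downward in half-log steps, 0.5% DMSO. Transcript change quantified by qRT-PCR against three housekeeping genes, fitted up or down versus DMSO.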

Caspase-3 (Homo sapiens) = Caspase-3 (Homo sapiens) (UniProt P42574); test: LTEA_HepaRG_CASP3: Life Technologies and Expression Analysis (LTEA) Assay for cysteine-aspartic acid protease (CASP3) using HepaRG (AID 2283477)
Chain of Caspase-3 (Homo sapiens) (P42574 whole entry, looked up): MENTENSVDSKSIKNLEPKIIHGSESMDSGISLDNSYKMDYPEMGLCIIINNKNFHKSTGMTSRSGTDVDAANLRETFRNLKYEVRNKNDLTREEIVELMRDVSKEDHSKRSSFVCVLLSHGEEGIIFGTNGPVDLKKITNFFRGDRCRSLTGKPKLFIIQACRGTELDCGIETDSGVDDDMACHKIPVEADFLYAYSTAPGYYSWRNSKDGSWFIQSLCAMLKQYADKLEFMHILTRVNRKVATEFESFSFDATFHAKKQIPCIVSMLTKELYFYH
Method in brief: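 HepaRG, 48 h exposure, 8 conc. (top 100 uM, half-log steps, duplicate), 0.5% DMSO vehicle; qRT-PCR of CASP3 transcript, housekeeping-normalised (ACTB/GAPDH/POLR2A); bidirectional curve fit vs DMSO baseline.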

[3] = read-out: Cytochrome P450 (CYP24A1), CYP24A1 (gene 1591); test: LTEA_HepaRG_CYP24A1: Life Technologies and Expression Analysis (LTEA) Assay for Cytochrome P450 (CYP24A1) using HepaRG (AID 2283478)
Method in brief: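 qRT-PCR read-out: CYP24A1 transcript levels normalized to three housekeeping genes, bidirectional curve fits against 0.5% DMSO baseline. Human HepaRG cells treated 48 h with chemicals at eight concentrations from 100 uM in half-log steps.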

[4] = read-out: Cytochrome P450 (CYP1A2), CYP1A2 (gene 1544); test: LTEA_HepaRG_CYP1A2: Life Technologies and Expression Analysis (LTEA) Assay for Cytochrome P450 (CYP1A2) using HepaRG (AID 2283479)
Method in brief: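 HepaRG, 48 h exposure, top 100 uM, half-log 8-pt, 0.5% DMSO vehicle, duplicates. Readout: TaqMan qRT-PCR of CYP1A2 mRNA, housekeeping-normalized (ACTB/GAPDH/POLR2A). Gain/loss fit relative to DMSO baseline.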

[5] = read-out: cysteine-aspartic acid protease (CASP8), CASP8 (gene 841); test: LTEA_HepaRG_CASP8: Life Technologies and Expression Analysis (LTEA) Assay for cysteine-aspartic acid protease (CASP8) using HepaRG (AID 2283480)
Method in brief: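 qRT-PCR readout of CASP8 mRNA, normalized to three housekeeping genes, after 48 h chemical exposure of HepaRG cells; 8-point half-log series, top 100 uM, 0.5% DMSO vehicle. Bidirectional curve fitting against DMSO baseline.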

[6] = read-out: Cytochrome P450 (CYP2B6), CYP2B6 (gene 1555); test: LTEA_HepaRG_CYP2B6: Life Technologies and Expression Analysis (LTEA) Assay for Cytochrome P450 (CYP2B6) using HepaRG (AID 2283481)
Method in brief: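 Read-out is CYP2B6 mRNA by TaqMan qRT-PCR, normalized to three housekeeping genes and fitted bidirectionally against 0.5% DMSO baseline. Human HepaRG cells received test chemicals for 48 h, top concentration 100 uM, half-log dilutions.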

[7] = read-out: Cytochrome P450 2C19 (Homo sapiens) (UniProt P33261); test: LTEA_HepaRG_CYP2C19: Life Technologies and Expression Analysis (LTEA) Assay for CYP2C19 using HepaRG (AID 2283482)
Method in brief: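 HepaRG, 48 h chemical exposure, 8-pt half-log series from 100 uM in 0.5% DMSO, duplicates. Readout: CYP2C19 mRNA by TaqMan qRT-PCR, housekeeping-normalized. Bidirectional fit vs DMSO baseline; phenobarbital 1mM as induction control.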

CYP2C8 (gene 1558) = test: LTEA_HepaRG_CYP2C8: Life Technologies and Expression Analysis (LTEA) Assay for CYP2C8 using HepaRG (AID 2283483)
Method in brief: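 HepaRG (human liver line), 48 h chemical exposure, 8-pt half-log series from 100 uM, 0.5% DMSO vehicle. Readout: CYP2C8 transcript by qRT-PCR, housekeeping-normalized. Bidirectional fit vs DMSO baseline.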

CYP2C9 (gene 1559) = test: LTEA_HepaRG_CYP2C9: Life Technologies and Expression Analysis (LTEA) Assay for CYP2C9 using HepaRG (AID 2283484)
Method in brief: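 HepaRG, 48 h dosing, 8-pt half-log series, top 100 uM, 0.5% DMSO vehicle. Read-out: CYP2C9 transcript by TaqMan qRT-PCR, housekeeping-normalized (ACTB/GAPDH/POLR2A). Gain or loss fitted vs DMSO baseline.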

CYP2E1 (gene 1571) = test: LTEA_HepaRG_CYP2E1: Life Technologies and Expression Analysis (LTEA) Assay for CYP2E1 using HepaRG (AID 2283485)
Method in brief: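 CYP2E1 transcript measured by Fluidigm qRT-PCR against three housekeeping genes in human HepaRG cells treated 48 h (top 100 uM, half-log steps, 0.5% DMSO vehicle). Gain or loss fitted relative to DMSO baseline.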

CYP4A11 (gene 1579) = test: LTEA_HepaRG_CYP4A11: Life Technologies and Expression Analysis (LTEA) Assay for CYP4A11 using HepaRG (AID 2283486)
Method in brief: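 CYP4A11 transcript levels were quantified by TaqMan qRT-PCR after HepaRG human liver cells were treated for 48 hours with test chemicals (top 100 uM, half-log dilutions, 0.5% DMSO). Gain or loss of signal was fitted relative to DMSO.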

[8] = read-out: Cytochrome P450 3A4 (Homo sapiens) (UniProt P08684); test: LTEA_HepaRG_CYP3A4: Life Technologies and Expression Analysis (LTEA) Assay for CYP3A4 using HepaRG (AID 2283487)
Method in brief: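 In a human hepatic line (HepaRG), duplicate wells were treated 48 h with up to 100 uM chemical in half-log dilutions. Endpoint: CYP3A4 mRNA induction or loss relative to 0.5% DMSO vehicle, by qRT-PCR.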

[9] = read-out: DNA damage-inducible transcript 3 (DDIT3), DDIT3 (gene 1649); test: LTEA_HepaRG_DDIT3: Life Technologies and Expression Analysis (LTEA) Assay for DNA damage-inducible transcript 3 (DDIT3) using HepaRG (AID 2283488)
Method in brief: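 DDIT3 transcript was quantified by qRT-PCR with ACTB/GAPDH/POLR2A normalization after 48 h chemical treatment of differentiated HepaRG cells in 0.5% DMSO. Dosing was eight-point, half-log, top 100 uM, duplicate wells. Curves fitted bidirectionally versus DMSO.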

[10] = read-out: Pro-epidermal growth factor (Homo sapiens) (UniProt P01133); test: LTEA_HepaRG_EGF: Life Technologies and Expression Analysis (LTEA) Assay for Epidermal growth factor (EGF) using HepaRG (AID 2283489)
Method in brief: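 qRT-PCR readout of EGF transcript after 48 h chemical exposure of HepaRG cells; eight concentrations from 100 uM down in half-log steps, duplicate wells, 0.5% DMSO vehicle. Bidirectional curve fitting against DMSO baseline.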

[11] = read-out: Early growth response protein 1 (EGR1) transcription factor, EGR1 (gene 1958); test: LTEA_HepaRG_EGR1: Life Technologies and Expression Analysis (LTEA) Assay for Early growth response protein 1 (EGR1) transcription factor using HepaRG (AID 2283490)
Method in brief: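 HepaRG, 48 h exposure, 8-pt half-log series from 100 uM, 0.5% DMSO vehicle; EGR1 transcript by TaqMan qRT-PCR (Fluidigm array), housekeeping-normalized; bidirectional fit relative to DMSO baseline.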

[12] = read-out: Ezrin (EZR), EZR (gene 7430); test: LTEA_HepaRG_EZR: Life Technologies and Expression Analysis (LTEA) Assay for Ezrin (EZR) using HepaRG (AID 2283491)
Method in brief: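 Gain or loss of EZR mRNA is scored relative to 0.5% DMSO in human HepaRG cultures treated 48 h with test chemicals in duplicate, eight half-log concentrations from 100 uM.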

[13] = read-out: Cytochrome P450 3A7 (Homo sapiens) (UniProt P24462); test: LTEA_HepaRG_CYP3A7: Life Technologies and Expression Analysis (LTEA) Assay for CYP3A7 using HepaRG (AID 2283492)
Method in brief: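 CYP3A7 transcript levels were read by TaqMan qRT-PCR on Fluidigm arrays after 48 h chemical exposure of human HepaRG cells, with housekeeping-gene normalisation. Eight half-log concentrations up to 100 uM in 0.5% DMSO were tested in duplicate.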

CYP3A5 (gene 1577) = test: LTEA_HepaRG_CYP3A5: Life Technologies and Expression Analysis (LTEA) Assay for CYP3A5 using HepaRG (AID 2283493)
Method in brief: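 mRNA levels were quantified by qRT-PCR on Fluidigm arrays and normalized to three housekeeping genes. Differentiated HepaRG cells received 48 h exposure (top 100 uM, half-log steps, 0.5% DMSO vehicle, duplicate); bidirectional fitting versus DMSO.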

[14] = read-out: Fatty Acid-Binding Protein 1 (FABP1), FABP1 (gene 2168); test: LTEA_HepaRG_FABP1: Life Technologies and Expression Analysis (LTEA) Assay for Fatty Acid-Binding Protein 1 (FABP1) using HepaRG (AID 2283494)
Method in brief: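 qRT-PCR readout of FABP1 transcript (normalized to three housekeeping genes) after 48 h chemical exposure of HepaRG cells; eight concentrations, half-log steps, max 100 uM, 0.5% DMSO vehicle; gain or loss fitted relative to DMSO baseline.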

Measured: outcome

Chain of Cytochrome P450 3A7 (Homo sapiens) (P24462 whole entry, looked up): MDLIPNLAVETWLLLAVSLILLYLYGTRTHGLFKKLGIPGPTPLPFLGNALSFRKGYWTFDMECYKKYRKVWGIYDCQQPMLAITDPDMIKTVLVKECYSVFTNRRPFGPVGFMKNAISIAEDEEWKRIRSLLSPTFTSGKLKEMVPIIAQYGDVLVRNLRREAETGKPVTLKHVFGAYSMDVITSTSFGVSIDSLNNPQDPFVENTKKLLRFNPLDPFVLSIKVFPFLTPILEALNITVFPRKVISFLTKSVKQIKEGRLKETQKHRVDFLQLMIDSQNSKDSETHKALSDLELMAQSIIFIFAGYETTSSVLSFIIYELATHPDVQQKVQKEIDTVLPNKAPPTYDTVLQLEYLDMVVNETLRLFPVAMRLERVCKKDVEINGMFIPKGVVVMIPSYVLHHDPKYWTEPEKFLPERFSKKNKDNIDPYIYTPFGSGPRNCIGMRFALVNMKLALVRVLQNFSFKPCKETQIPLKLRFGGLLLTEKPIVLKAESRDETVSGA
Chain of Cytochrome P450 3A4 (Homo sapiens) (P08684 whole entry, looked up): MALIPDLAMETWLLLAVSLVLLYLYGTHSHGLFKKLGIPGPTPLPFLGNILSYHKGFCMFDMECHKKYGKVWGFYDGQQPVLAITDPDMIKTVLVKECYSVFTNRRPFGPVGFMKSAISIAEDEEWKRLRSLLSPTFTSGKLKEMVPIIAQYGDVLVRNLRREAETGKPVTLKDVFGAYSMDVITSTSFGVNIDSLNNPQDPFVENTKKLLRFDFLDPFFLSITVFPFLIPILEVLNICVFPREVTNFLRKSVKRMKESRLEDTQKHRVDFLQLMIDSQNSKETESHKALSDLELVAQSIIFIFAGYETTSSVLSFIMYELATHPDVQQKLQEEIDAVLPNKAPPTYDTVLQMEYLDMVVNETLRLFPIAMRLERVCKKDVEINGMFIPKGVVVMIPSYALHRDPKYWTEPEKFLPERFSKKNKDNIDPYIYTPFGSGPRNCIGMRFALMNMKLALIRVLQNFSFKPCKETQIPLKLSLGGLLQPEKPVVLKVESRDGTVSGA
Chain of Apoptosis regulator Bcl-2 (Homo sapiens) (P10415 whole entry, looked up): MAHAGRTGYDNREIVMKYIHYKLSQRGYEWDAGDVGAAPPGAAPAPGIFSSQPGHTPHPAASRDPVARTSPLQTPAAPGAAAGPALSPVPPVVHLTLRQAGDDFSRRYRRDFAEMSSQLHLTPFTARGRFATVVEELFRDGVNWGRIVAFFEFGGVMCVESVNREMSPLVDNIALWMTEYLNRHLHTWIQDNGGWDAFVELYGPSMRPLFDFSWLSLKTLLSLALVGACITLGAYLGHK
Chain of Cytochrome P450 2C19 (Homo sapiens) (P33261 whole entry, looked up): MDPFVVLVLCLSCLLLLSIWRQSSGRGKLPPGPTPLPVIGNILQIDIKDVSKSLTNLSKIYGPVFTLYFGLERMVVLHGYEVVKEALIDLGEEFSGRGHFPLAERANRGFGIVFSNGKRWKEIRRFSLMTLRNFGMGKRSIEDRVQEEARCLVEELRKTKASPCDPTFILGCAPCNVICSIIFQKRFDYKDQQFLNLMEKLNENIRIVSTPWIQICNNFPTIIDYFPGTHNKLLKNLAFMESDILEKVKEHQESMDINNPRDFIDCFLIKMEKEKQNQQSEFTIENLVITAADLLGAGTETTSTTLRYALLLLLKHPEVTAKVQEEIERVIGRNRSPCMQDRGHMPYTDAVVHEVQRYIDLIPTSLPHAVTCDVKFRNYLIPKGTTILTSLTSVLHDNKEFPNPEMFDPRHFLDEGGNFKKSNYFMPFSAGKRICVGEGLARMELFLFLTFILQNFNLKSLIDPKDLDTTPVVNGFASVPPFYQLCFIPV

O=[N+]([O-])c1ccc(Cl)cc1
inactive: [1] | [2] | Caspase-3 (Homo sapiens) | [3] | [4] | [5] | [6] | [7] | CYP2C8 (gene 1558) | CYP2C9 (gene 1559) | CYP2E1 (gene 1571) | CYP4A11 (gene 1579) | [8] | [9] | [10] | [11] | [12] | [13] | CYP3A5 (gene 1577) | [14]
